The record followed here is PubChem BioAssay AID1845226 (National Center for Advancing Translational Sciences (NCATS), 2023).

Records with an inconclusive call do not appear. Active and inactive are the calls of the source. Calls come from the whole dose curve; as a rule, active = well fitted inhibition curve with a large enough effect; inconclusive = small, poorly fitted or top-dose-only effect; inactive = no such curve, though single readings can be large or run the other way.
Potency is the fitted concentration of half-maximal effect.

This experiment can be described thus: Confirmatory fluorescence-based thiol-reactive (MSTI) qHTS assay for identification of artifact compounds. The settings on record: MSTI thiol-reactivity probe, 1 h; series mostly up to 39.2 µM; activity change, negative = inhibition: at the top concentration. The text has this: PI: Alexander Tropsha Ph.D. UNC Eshelman School of Pharmacy University of North Carolina, Chapel Hill, North Carolina Hits from high-throughput screening (HTS) of chemical libraries are often false positives due to their interference with the assay detection technology. In response to this problem, we generated the largest publicly available library of chemical liabilities and developed a free webtool to predict HTS artifacts, both of which are described herein. More specifically, we generated, curated, and integrated HTS datasets for thiol reactivity, redox activity, and luciferase (firefly and nano) activity. Using these curated datasets, we developed and validated several Quantitative Structure-Interference Relationship (QSIR) models to predict nuisance behavior. […] These models were employed for virtual profiling of the National Center for Advancing Translational Science's (NCATS) in-house library, and 256 compounds for each assay were selected for the experimental validation of nuisance behavior. The BA for these external predictions ranged from 58 to 78% for compounds within the applicability domains of the models. […] The models developed in this study, along with aggregation models previously developed by our group (SCAM Detective) were implemented in "Liability Predictor," an online tool which may be used as part of chemical library design or for triaging HTS hits. Both the models and the curated datasets are publicly available at https://liability.mml.unc.edu/.
PROTOCOL TABLE SEQUENCE No. (e.g., 1, 2, 3, etc.); PARAMETER (e.g., Cells, Incubation, Reagent, etc.); VALUE; DESCRIPTION. 1; Reagent; 4 uL; […]. 2; Compounds and control; 16 nL; Kalypsis pin tool (Wako USA) equipped with a 1536-well pin head. 3; Incubation; 1 hour. 4; Detection; Fluorescence, ViewLux microplate reader, 525 nm excitation, 598 nm emission. NOTES (numbers refer to Sequence numbers above) 1. Assays determining (E)-2-(4-mercaptostyryl)-1,3,3-trimethyl-3H-indol-1-ium (MSTI) reactivity were performed as previously described in the literature with modifications for the quick identification of compounds reacting with thiol. In brief, 4 uL of MSTI or positive control Acetyl-MSTI (final concentrations of 4 uM and 4 uM, respectively) in assay buffer (2% DMSO in 1X PBS pH 7.4) was dispensed into all wells of a 1536-well assay plate (solid-bottom black plate; Greiner Bio One, Monroe, NC). 2. A Wako Pin-tool (Wako Automation, Richmond, VA) was used to transfer 16 nL of compounds (consisting of 7-plates in qHTS format, final concentration range 18.3 nM to 114 uM) or control MLS001163887 (final concentration range 1.22 nM to 40 uM). 3. Plates were centrifuged (121xg, 15 seconds) and incubated for 1 hour at room temperature protected from light. 4. Samples were read for fluorescence (Ex/Em = 525(20)/598(25) nm) on a ViewLux CCD imager (PerkinElmer). Data were normalized to Acetyl-MSTI (0% activity) and MSTI (100% activity) and the resulting percent inhibition data were fitted to a 4-parameter Hill equation using NCATS in-house software.
Background: Quantitative high-throughput screening tests each substance at several concentrations.
On to `COC(=O)c1c(NC(=O)COc2ccc(C(C)C)cc2)sc2c1CCCC2`, for which the “activity change, negative = inhibition” value was 34% (inactive). Same read-out and setting: with `O=C1CC(c2ccc(O)c(O)c2)Oc2cc(O)cc(O)c21` (stereo not given) the figure was -4.21% (inactive); with `COc1ccc(NC(=O)Nc2cccc(-c3noc(C)n3)c2)cc1`, 61.9% (inactive). Same read-out and setting: as for `COc1ccc(C2Nc3ccccc3C(=O)N2CC(C)(C)C)cc1COc1ccc(NC(C)=O)cc1` (stereo not given), the figure is 43.5% (inactive); as for `COc1ccc(/C=C/c2cc(O)cc(O[C@H]3OC(CO)C(O)C(O)C3O)c2)cc1` (stereo not given in full), 11.9% (inactive). On to `COc1cc2c(C(=O)N3CCN(c4ccc(F)cc4)CC3)cn(CC(C)C)c(=O)c2cc1OC`, for which the “activity change, negative = inhibition” value is 36.4% (inactive).

Turning to `Cc1ccc(NC(=O)Cn2c(=O)oc3cc(S(=O)(=O)N4CCCCC4)ccc32)c(Cl)c1`, the “activity change, negative = inhibition” value is 261% (inactive). For the compound `Cc1ccc(NC(=O)CC2Nc3cccc4cccc(c34)NC2=O)cc1` (stereo not given), the Potency is 1540 nM (active). Take `CCCC12CN3CC(C)(CN(C1)C3c1ccc(CC)cc1)C2=O` (stereo not given): the “activity change, negative = inhibition” value is 57.3% (inactive). `O=c1c2ccccc2nc2sc(NS(=O)(=O)c3ccc4c(c3)CCC4)nn12`: the “activity change, negative = inhibition” value is 226% (inactive). Turning to `COC(=O)c1ccc2nc(C)cc(Nc3ccc(O)cc3)c2c1`, the “activity change, negative = inhibition” value is -5.75% (inactive).

Regarding `COc1cccc(CN2CCCN(Cc3ccc(F)cc3)S2(=O)=O)c1`, the “activity change, negative = inhibition” value was 74.8% (inactive). Turning to `O=C(NCc1ccccc1)C1(C(F)(F)F)C/C(=C\CCO)CCCO1` (stereo not given), the “activity change, negative = inhibition” value was -3.94% (inactive). With `Cn1cc(CN(C(=O)Nc2ccc(Cl)c(Cl)c2)C2CCCCC2)c2ccccc21`, the “activity change, negative = inhibition” value is 81.3% (inactive).

`CCOc1ccc(CCNC(=O)c2ccc3c(c2)nc2n3CCOC2)cc1OCC`: the “activity change, negative = inhibition” value is 109% (inactive).

`CCOc1ccccc1NC(=O)CSc1nc2c(oc3ccccc32)c(=O)n1-c1ccc(F)cc1`: the “activity change, negative = inhibition” value is 96.4% (inactive). With `Cc1ccc(C)c(N2CCN(S(=O)(=O)c3cc(Br)cc4c3N(C(=O)C3CC3)CC4)CC2)c1`, the “activity change, negative = inhibition” value is 4.58% (inactive). In the case of `O=C(O)c1c(CNCc2cccc(F)c2)c2ccccc2n1Cc1ccccc1`, the “activity change, negative = inhibition” value is 66.1% (inactive). As to `CC(C)C(=O)SCCCCCCC(=O)Nc1nc(-c2ccccc2)cs1`, the “activity change, negative = inhibition” value is 30.7% (inactive). As for `CCCCOc1ccc(C2C(=O)N(C3CCCCC3)CC(=O)N2CCCC)cc1` (stereo not given), the “activity change, negative = inhibition” value was 3.5% (inactive). For the compound `OCC1=C[C@@H](O)[C@@H]2C=CO[C@@H](OC3O[C@H](CO)[C@@H](O)[C@H](O)[C@H]3O)[C@H]12` (stereo not given in full), the “activity change, negative = inhibition” value is 12.5% (inactive). With `Cc1nn(C(=O)COc2ccccc2Br)c(C)c1Sc1ccccc1`, the “activity change, negative = inhibition” value was 72.4% (inactive). Same read-out and setting: as for `COc1ccc(CCn2c3c(c(=O)[nH]c2=S)CN(C(C)C)CN3)cc1OC`, the figure is 48.3% (inactive). On to `Nc1c(N=Nc2ccc([N+](=O)[O-])cc2)c(S(=O)(=O)O)cc2cc(S(=O)(=O)O)c(/C=C/c3ccccc3)c(O)c12`, for which the Potency is 61.2 nM (active). With `COc1ccc(NC(=O)c2ccco2)cc1NC(=O)c1ccccc1[N+](=O)[O-]`, the “activity change, negative = inhibition” value was -13.1% (inactive). Still for that read-out and setting: as for `CCC(Sc1ncc(S(=O)(=O)c2ccc(Cl)cc2)c(=O)[nH]1)C(=O)Nc1ccc(OC)cc1` (stereo not given), the figure is 118% (inactive); as for `Cc1ccc(-c2nc3scc(CCNS(=O)(=O)c4ccc(F)c(C)c4)n3n2)cc1`, 49.9% (inactive); as for `COc1cccc(N2CCN(c3c4c(nc5nncn35)CCC4)CC2)c1`, 29.3% (inactive). The same measure, in the same setting: as for `CC/C=C/C/C=C/C/C=C/CCCCCCCC(=O)OCC`, the figure is -15% [at 78.4 µM] (inactive).

With `COc1ccc(-c2[nH]ncc2C(=O)NCc2cccc(OC)c2)cc1`, the “activity change, negative = inhibition” value was 51.6% (inactive). On the same count and under the same terms, as for `COc1ccc(OCc2nnc(-c3ccccc3)o2)cc1`, the figure is 77.2% (inactive); as for `COc1ccc(-c2oc3cc(O[C@@H]4OC(CO)C(O)C(O)C4O)c(OC)c(O)c3c(=O)c2OC)cc1O` (stereo not given in full), -48.7% (inactive); as for `O=C(NCCc1ccccc1)C1CCC(CNS(=O)(=O)c2ccccc2)CC1` (stereo not given), 139% (inactive). Consider `Cc1ccc2cccc(NC(=O)c3ccc(-c4cccc([N+](=O)[O-])c4)o3)c2n1`, for which the “activity change, negative = inhibition” value is -0.59% (inactive). For the compound `O=C(CSc1nccn1C1CCCC1)Nc1ccc(C(F)(F)F)cc1`, the “activity change, negative = inhibition” value is 40.6% (inactive).

On to `COc1ccc(-c2coc3cc(O)ccc3c2=O)c(OC)c1O`, for which the “activity change, negative = inhibition” value was 1.63% (inactive). On to `O=C1CCCc2[nH]c(=O)c(-c3nc(-c4cccc([N+](=O)[O-])c4)cs3)cc21`, for which the Potency is 3860 nM (active). With `CN(Cc1ccccc1)c1ncnc2c1nc1n2CCCC1`, the “activity change, negative = inhibition” value was 90% (inactive). As to `COc1ccc(CNC(=O)c2nnn(CC(=O)Nc3cc(C)cc(C)c3)c2N)cc1`, the “activity change, negative = inhibition” value was 234% (inactive). The same measure, in the same setting: as for `COC(=O)c1cc(NC(=O)c2ccc3c(c2)NC(=O)c2ccccc2S3)cc(C(=O)OC)c1`, the figure is 428% (inactive).
